About 11,000 (3.8%) of roughly 290,000 compounds were called active.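 How the source made its calls: active means mean replicate inhibition above about 79%, with every replicate also reaching it (limit read from the data); inconclusive means only one of the two criteria met; inactive means mean below limit and not every replicate reaching it.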 The full list was thinned out, with actives kept by preference.

In this experiment the target is FAD-linked sulfhydryl oxidase ALR (Homo sapiens) (UniProt P55789). The experiment is described as follows: ALR-catalysed DTT oxidation blockers – biochemical, H2O2 detection, HRP-luminol luminescence, single point, primary screen (AID 485317). Conditions: purified ALR, stronger effect = higher value, concentration not given here.
Chain of FAD-linked sulfhydryl oxidase ALR (Homo sapiens) (P55789 whole entry, looked up): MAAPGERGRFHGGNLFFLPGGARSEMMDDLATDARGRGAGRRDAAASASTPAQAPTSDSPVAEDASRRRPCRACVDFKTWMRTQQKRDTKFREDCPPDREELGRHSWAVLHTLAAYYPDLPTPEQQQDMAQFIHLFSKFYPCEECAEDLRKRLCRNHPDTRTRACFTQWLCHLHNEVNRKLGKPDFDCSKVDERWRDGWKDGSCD
On to `CC1O[C@@H](OC2C(O)C(C)O[C@H](OC(=O)[C@]34CCC(C)(C)C[C@H]3C3=CCC5[C@@]6(C)CC(O)C(O[C@@H]7OC(CO)C(O)[C@@H](O)[C@@H]7O)[C@@](C)(C(=O)O)C6CC[C@@]5(C)[C@]3(CO)CC4)C2O[C@H]2OC(C)[C@@H](O[C@@H]3OCC(O[C@@H]4OC(CO)C(O)[C@H](O)C4O)[C@@H](O)[C@@H]3O)[C@H](O)C2O)C(O)C(O)C1O` (some centres not stated), for which the inhibition (usually the change of the read-out against control, counted positive when it falls) is 22.9% (inactive).

`N=c1c2c3c(sc2ncn1N)CCCC3`: the inhibition was -10.4% (inactive).

In the case of `Cc1ccccc1NC(=O)CSc1ccc2nnc(-c3ccccn3)n2n1`, the inhibition is -1.94% (inactive).

On to `Cc1ccc(S(=O)(=O)N(C)C)cc1NC(=O)COC(=O)/C=C/c1cccs1`, for which the inhibition is -0.0664% (inactive).

On to `CCN(CC(=O)NC(C)C)C(=O)c1cc(S(=O)(=O)N2CCCCC2)ccc1N1CCCCC1`, for which the inhibition is -1.75% (inactive).

`C/C(=N\Nc1ncc(Cl)cc1Cl)c1cccs1`: the inhibition is 0.466% (inactive).

Take `O=C(CN1C(=O)NC2(CCCC2)C1=O)OCCOc1ccc(F)cc1`: the inhibition was -0.86% (inactive).

For `CN1CCN(S(=O)(=O)c2cccc(C(=O)Nc3sccc3C#N)c2)CC1`, the inhibition is 6.71% (inactive).

On to `O=C1COc2ccc(C(=O)COC(=O)CCOc3ccccc3)cc2N1`, for which the inhibition was -1.49% (inactive).

As to `CCc1ccc(NC(=O)Cn2ncn3c(cc4ccccc43)c2=O)cc1`, the inhibition is 3.26% (inactive).

In the case of `CCCCOC(=O)CCCc1ccc([N+](=O)[O-])cc1[N+](=O)[O-]`, the inhibition is -8.65% (inactive).

With `Cc1ccc(S(=O)(=O)NC2CCCCCC2)cc1`, the inhibition was -3.36% (inactive).

On to `COc1ccc(/C=N/NC(=O)c2ccc(Cl)cc2)cc1COC(C)=O`, for which the inhibition was 5.91% (inactive).

As for `CCCS(=O)(=O)Nc1ccc(-c2cn3c(n2)SCC3)cc1`, the inhibition was 4.68% (inactive).

For the compound `COc1ccc(Cl)cc1NC(=O)CCN1CCOCC1`, the inhibition is -5.1% (inactive).

Consider `O=C(Cn1cnc2c(nnn2-c2ccccc2)c1=O)N1CCC(Cc2ccccc2)CC1`, for which the inhibition is -5.43% (inactive).

Regarding `O=[N+]([O-])c1cccc(S(=O)(=O)NCc2ccccn2)c1`, the inhibition is -12.1% (inactive).

As for `CC(=O)C1=C(O)C(=O)N(c2ccc(Br)cc2)C1c1ccc([N+](=O)[O-])cc1` (configuration not stated), the inhibition is 96.7% (active).

Turning to `O=C(Nc1ccn(Cc2ccccc2)n1)c1n[nH]c([N+](=O)[O-])c1Cl`, the inhibition is 93.5% (active).

Regarding `CCOc1ccc(NC(=O)CN(C)C(=O)CCSc2ccc(F)cc2)cc1OCC`, the inhibition was -3.71% (inactive).

Take `CCOC(=O)c1c(C)[nH]c(C(=O)OCC(=O)N2CCCC2=O)c1C`: the inhibition is 1.73% (inactive).

For the compound `Cc1ccc(NC(=O)COc2coc(CN3CCc4ccccc4C3)cc2=O)cc1Cl`, the inhibition is -8.1% (inactive).

For the compound `COCOc1cc(O)c(C(=O)/C=C/c2ccc(OCOC)c(OCOC)c2)c(OCOC)c1`, the inhibition is 94.9% (active).

Regarding `CN1c2ccc(C=O)c3c(C=O)ccc(c23)N(C)C1(C)C`, the inhibition was 99.2% (active).

For the compound `COc1ccc(C(=O)OC(C)C(=O)NC2CCCC2)cc1S(=O)(=O)N1CCOCC1` (configuration not stated), the inhibition was 0.414% (inactive).

Regarding `CN(CC(=O)NC1CCCC1)S(=O)(=O)c1cnc[nH]1`, the inhibition was -4.3% (inactive).

In the case of `O=C(Nc1ncccc1O)c1ccc(S(=O)(=O)N2CCCCCC2)cc1`, the inhibition is -12.4% (inactive).

Take `COc1ccc(S(=O)(=O)N2CCN(c3cnccn3)CC2)cc1`: the inhibition was -0.305% (inactive).

With `O=C(NCc1ccc2c(c1)OCO2)c1cc([N+](=O)[O-])ccc1N1CCOCC1`, the inhibition is -3.3% (inactive).

Turning to `COc1ccccc1OCCCCCCN1CCN(C)CC1`, the inhibition is -12.6% (inactive).

As for `CSc1ncccc1C(=O)NCC(c1ccco1)N1CCCCC1` (configuration not stated), the inhibition was -3.83% (inactive).

Regarding `O=C1CCC/C=C\C[C@@H](CC(=O)N(CCO)Cc2ccccc2)C(=O)NCCO1`, the inhibition was 0.845% (inactive).

On to `O=C(COc1ccc(Br)cc1F)NCC1(N2CCCCC2)CCCCC1`, for which the inhibition was 2.53% (inactive).

For `Nc1nnnn1CC(=O)N/N=C/c1ccc(-c2cccc(Cl)c2)o1`, the inhibition was -10.4% (inactive).

With `C[C@H]1CCC(=O)N([C@H](CSc2ccccc2)Cc2ccccc2)CC1`, the inhibition is -5.54% (inactive).

Regarding `N#Cc1c(-c2ccccc2)nc(SCc2cccc(C(F)(F)F)c2)[nH]c1=O`, the inhibition was 86.8% (active).

Turning to `O=C(COC(=O)Cc1ccc([N+](=O)[O-])cc1)NC1CCCCCC1`, the inhibition is 3.75% (inactive).

As to `COC(=O)CNS(=O)(=O)c1ccc(Cc2ccc(S(=O)(=O)NCC(=O)OC)cc2)cc1`, the inhibition was 99.2% (active).

Turning to `CN(/N=C/c1ccccc1)C(=S)c1ccccc1`, the inhibition is 12.2% (inactive).

For `Cc1nnsc1C(=O)N/N=C/c1ccccc1Cl`, the inhibition was -1.47% (inactive).

On to `CCOc1ccc2ccccc2c1/C=N/NC(=O)c1c(C)cc(C)[nH]c1=O`, for which the inhibition was -4.32% (inactive).

In the case of `COc1ccc2c(c1)C(=O)Nc1cc(Cl)ccc1N2`, the inhibition is 87.7% (active).

Take `Oc1ccc2nc(Cc3ccccc3)[nH]c2c1`: the inhibition was 98.6% (active).

As for `COc1ccc2c(c1)cc1n2CCN=C1NN`, the inhibition is 97.6% (active).

With `COc1ccc(CCNC(=O)CN2C(=O)COc3ccc(S(=O)(=O)N4CCCC4)cc32)cc1OC`, the inhibition was -1.92% (inactive).

For `Cc1nc(-c2ccc([N+](=O)[O-])cc2)c(-c2ccccc2)o1`, the inhibition was 97.6% (active).

As for `Cc1cc(NC(=O)CSc2nc(C(C)C)nc3sc4c(c23)CCC(C)C4)no1` (configuration not stated), the inhibition was -10.2% (inactive).

`Cc1cc(C)cc(NC(=O)CSCc2cnn(-c3ccccc3)c2-n2cccc2)c1`: the inhibition was -4.84% (inactive).

In the case of `Cc1cccc(C)c1Nc1nnc(SCC(=O)Nc2sccc2C#N)s1`, the inhibition was 14.7% (inactive).

In the case of `O=C1COc2ccc(C(=O)COC(=O)c3ccccc3Cl)cc2N1`, the inhibition was -5.15% (inactive).

As to `COc1ccc(Nc2ccc([N+](=O)[O-])cn2)cn1`, the inhibition was -22.9% (inactive).

In the case of `COc1ccc(C(=O)CSc2n[nH]c(N)n2)cc1`, the inhibition was -11% (inactive).

With `COc1cc(OC)cc(C(=O)N[C@H](C(=O)NNC(=O)c2ccc(Br)cc2)C(C)C)c1`, the inhibition is -9.81% (inactive).

For the compound `Fc1ccc(N2CCN(Cc3cnc(Oc4ccc(Br)cc4)s3)CC2)cc1`, the inhibition was 1.01% (inactive).

Turning to `Oc1ccc(/C=N/NC2=NCCCCC2)c(O)c1`, the inhibition is 81.4% (active).

For the compound `C=Cn1c(C(=O)O)ccc1-c1ccc(OC)cc1`, the inhibition is 6.07% (inactive).

With `CC(C)(C)OC(=O)NCCCCCNC(=O)c1[nH]cnc1C(=O)Nc1nccs1`, the inhibition was -6.55% (inactive).

Source of the values: PubChem BioAssay AID485317 (Broad Institute, 2010).
